Screens: PubChem, National Center for Advancing Translational Sciences (NCATS)
An excerpt weighted towards active compounds, which were near 13% of everything screened.
Pf growth 48h: Primary qHTS for delayed death inhibitors of the malarial parasite plastid, 48 hour incubation; P. falciparum luciferase growth in erythrocytes, 48 h; Potency, µM (top dose mostly 28.7 µM), inactives show at the highest dose activity change, negative = inhibition, actives largely listed as inhibitors; 310,000 tested, 5.9% active; AID 504832, 2011; note: potency is the fitted concentration of half-maximal effect
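Luciferase-expressing parasites in RBCs, 2% Hct / 0.1% parasitemia final; RPMI 1640 + 0.5% Albumax; 37 C, 5% CO2, one generation; luminescence read-out, lower signal = inhibition.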
HCV inhibitor: qHTS Assay for Inhibitors of Hepatitis C Virus (HCV); 340,000 tested, 3.4% active; Huh7.5.1 HCVcc-Cre infection, luciferase reporter, 44 h; Potency, µM (series often up to 41.8 µM), for the others: at the top dose activity change, negative = inhibition, actives largely listed as inhibitors; AID 651820, 2012; note: potency is the fitted concentration of half-maximal effect
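HCVcc-Cre virus at an moi near 0.5 was added right after compound to cells cultured 4 h from seeding (1,000 cells/well). Luciferase activity was determined 44 h later, 15 min after substrate addition at RT.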
Pf growth 96h: Primary qHTS for delayed death inhibitors of the malarial parasite plastid, 96 hour incubation. P. falciparum luciferase reporter growth, 96 h. Potency, µM (highest dose often 28.7 µM), inactives show at the highest dose activity change, negative = inhibition, hits mostly inhibitors. 320,000 tested, 6.9% active; note: potency is the fitted concentration of half-maximal effect
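Cell-based qHTS: luciferase-tagged P. falciparum in erythrocytes (2% hematocrit, 0.05% parasitemia final) incubated with compounds for 96 hours, 37 C, 5% CO2; luciferase detection reagent then added and luminescence measured.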
HCMV inh: qHTS Assay for inhibitors of the human cytomegalovirus (HCMV) | activity change, negative = inhibition, % at 57.5 µM | AID 1259415, 2018 | 410,000 tested, 4.5% active | HFF cells, HCMV-luciferase reporter, 72 h; stronger effect = lower value; in the data active = activity change below about -60%; inconclusive = no clear call, values can overlap the other calls; inactive = above about -39%
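Compounds were evaluated in HFFs infected with an HCMV luciferase reporter virus (MOI 1 PFU/cell). Luciferase in lysates collected 72 h post infection served as the replication measure.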
Active calls of the source: *; i = inactive; ? = inconclusive; · = no result given; + = active, no number; [ ] = another dose, or the depositor's remark. Unless noted, calls come from the whole dose curve; as a rule, active = well fitted inhibition curve with a large enough effect; inconclusive = small, poorly fitted or top-dose-only effect, or another doubt; inactive = no such curve, though single readings can be large or run the other way. % is set by controls: 0 for no effect and ±100 for the full control effect.

SMILES	Pf growth 48h	HCV inhibitor	Pf growth 96h	HCMV inh
Cc1ccc(C)c(OCC(O)CN2CCc3ccccc3C2)c1C (configuration not stated)	9.3µM*	?	12µM*	22
COc1ccc(CCNS(=O)(=O)c2ccc3c(c2)NC(=O)C(C)S3)cc1OC (configuration not stated)	-4%	25µM*	-15%	-20
Nc1nc(CN2CCN(c3ccccc3)CC2)nc(Nc2ccc(Cl)cc2)n1	?	13µM*	5%	-65*
Cn1c(=O)c2c(ncn2CCOc2ccc(Br)cc2)n(C)c1=O	20%	10µM*	2%	?
O=C(CN(CCO)c1ccccc1)Nc1cccc(S(=O)(=O)N2CCCC2)c1	-29%	-9%	13µM*	-13
COc1ccc(C(=O)NCCc2c[nH]c3ccccc23)cc1[N+](=O)[O-]	0%	-24%	13µM*	44
COc1ccc2nc(C)cc(Nc3ccc(C)cc3)c2c1	?	?	9%	-23
C[C@H](CO)N1C[C@H](C)[C@H](CN(C)C(=O)C2CCCCC2)OCc2cnnn2CCCC1=O	·	·	·	-9
CCN(C(=O)c1nn(-c2ccc(OC)c(Cl)c2)c(=O)c2c1c1ccccc1n2C)c1cccc(C(F)(F)F)c1	·	·	·	-2
COc1ccc(C2/C=C\CN(C(=O)c3ccccc3)CC(=O)N2Cc2cccc(F)c2)cc1 (configuration not stated)	·	?	·	22
Fc1ccc(N2CCN(c3ncnc4c3nc3n4CCCCC3)CC2)cc1	·	·	·	-24
CCCCC(Sc1nc2cc3c(cc2c(=O)n1CCCC(=O)NCc1ccc2c(c1)OCO2)OCO3)C(=O)OCC (configuration not stated)	·	·	·	-39
CCCCn1c(N)c(N(CC)C(=O)c2cccs2)c(=O)[nH]c1=O	·	-2%	·	-61*
COCC(=O)N1[C@@H]2Cn3c(ccc(Br)c3=O)[C@H]1[C@@H](C(=O)OC)[C@@H]2CO	·	·	·	-8
NS(=O)(=O)c1ccc(N2CCN(S(=O)(=O)Cc3ccccc3)CC2)nc1	·	11%	·	27
O=S(=O)(c1ccc(F)cc1)c1nc(-c2ccco2)oc1Nc1ccc(F)cc1	?	?	?	-74*
CCCc1cc(NCCN(C)C)n2c(nc3ccccc32)c1C#N	0%	6%	-24%	-7
Cc1cccc2cc(C(c3nnnn3C(C)(C)C)N(Cc3ccco3)CC3CCCO3)c(=O)[nH]c12 (configuration not stated)	12µM*	12%	?	-25
CC(=O)c1cccc(NC(=O)CSc2nnc3ccc(-c4ccc(Br)cc4)nn23)c1	·	·	·	33
CCCCNc1nc(Oc2ccc(=O)n(C)n2)nc(N2CCOCC2)n1	·	·	·	41
CCCCn1c(N)c(N(Cc2ccccc2OC)C(=O)c2ccc([N+](=O)[O-])s2)c(=O)[nH]c1=O	10µM*	?	9.3µM*	-5
Cc1ccc(Cl)cc1NC(=O)c1cnn2c1NC(c1ccco1)CC2C(F)(F)F (configuration not stated)	·	25µM*	?	?
Cn1cc(CN2CCCC(CO)(Cc3cccc(Cl)c3)C2)cn1 (configuration not stated)	?	-4%	-4%	-9
CC(C)Cc1nn2c(=O)cc(COC(=O)c3cccc(NS(C)(=O)=O)c3)nc2s1	·	·	·	-37
CCOC(=O)N1CCC(NC(=O)CSCc2nc(-c3ccc(OCC)cc3)oc2C)CC1	12µM*	?	-2%	?
SMILES	Pf growth 48h	HCV inhibitor	Pf growth 96h	HCMV inh
COc1cccc(C(=O)Nc2cccc(NC(=O)c3ccccc3Cl)c2)c1	0%	-18%	i	-97*
O=C(CNc1cc(S(=O)(=O)N2CCOCC2)ccc1N1CCOCC1)Nc1cccc(C(F)(F)F)c1	·	8%	·	1
CCCCCC(=O)Nc1nc(C)c(-c2csc(Nc3cc(OC)ccc3OC)n2)s1	6.6µM*	?	12µM*	-37
CNc1ccc(Br)cc(C(=O)/C=C/c2ccc(Cl)cc2Cl)c1=O	?	?	?	23
Cc1cccc(C(=O)Oc2ccccc2/C=N/NC(=O)c2ccc(NC(=O)C(C)(C)C)cc2)c1	?	-23%	?	67
CCC(=O)Nc1ccc(CC)cc1-c1nc2ccccc2n(Cc2ccccc2)c1=O	·	·	·	14
Cc1ccc(C(=O)Nc2ccc(N3CCN(C)CC3)cc2)c(Cl)c1	110%	-3%	10µM*	67
CC(=C/C(=O)O)/C=C/c1ccc([N+](=O)[O-])cc1	-6%	2%	40%	-6
C=CCNC(=S)Nc1cccc([N+](=O)[O-])c1	-4%	-4%	7%	-90*
CC(C)(C)CC(C)(C)NCC(O)COc1c(F)cc(Br)cc1F (configuration not stated)	·	?	0.59µM*	-3
Cn1cnc2cnc(Nc3ccc(F)c(Cl)c3)cc21	·	·	·	69
Cc1ccc(C)c(N2CCN(C(=O)c3cnc4c(-c5ccccc5)c(C)nn4c3C)CC2)c1	·	·	·	4
COc1ccc(C(=O)OCc2cc(=O)n3nc(-c4cccs4)sc3n2)cc1	·	·	·	11
O=C(c1ccccc1Cc1ccccc1)N1CCN(S(=O)(=O)c2ccccc2F)CC1	12µM*	-15%	13µM*	-35
O=C(Cn1c(=O)nc(-c2ccccc2)c2ccccc21)Nc1cccc(C(F)(F)F)c1	·	·	·	66
O=C(c1cc(COc2ccc(F)cc2Cl)on1)N(Cc1ccncc1)CC1CCCO1 (configuration not stated)	?	?	-27%	-61*
Oc1c(Cl)cc(CN2CCOCC2)c2cccnc12	4.7µM*	2.5µM*	5.9µM*	-99*
O=C(COC(=O)[C@H](Cc1ccccc1)NC(=O)c1cccs1)NC1CCCCC1	20%	9%	60%	-33
COc1cccc(CNc2ccc(N3CCCCC3)cc2)c1OC	0.52µM*	-12%	-18%	?
Nc1cc(Nc2ccc(Br)cc2)nc(N)n1	?	0%	10µM*	52
CC1CCC2C(=O)N(c3ccc(Cc4ccncc4)cc3)C(=O)C2C1 (configuration not stated)	32%	?	?	-75*
CC(C)C(=O)NC(=S)Nc1ccc(CN2CCOCC2)cc1	40%	12%	?	-9
COc1ccc(-c2cc(C(=O)N3CCCC3)c3ccccc3n2)cc1	72%	-29%	3.7µM*	52
N#CCSc1nnc(COc2cccc3ccccc23)n1-c1ccccc1	?	?	25%	-15
CN(C)S(=O)(=O)c1ccc(C(=O)NCCSc2c(-c3ccc(Br)cc3)[nH]c3ccccc23)cc1	·	·	·	-28
CCc1ccc(NC(=O)c2ccc(F)c(S(=O)(=O)N3CCN(c4ccc(OC)cc4)CC3)c2)cc1	·	·	·	-38
COc1cccc(NC(=O)CSc2nc3c(sc4ccccc43)c(=O)n2CCN(C)C)c1	?	?	?	57
O=C(O)c1cc2nc(-c3cccs3)cc(C(F)(F)F)n2n1	36%	23%	0%	15
Cc1ccccc1N=Nc1ccc(O)c2ncccc12	0.37µM*	?	?	-93*
COc1ccc(OC)c(NC(=O)c2cc(S(=O)(=O)N(C)C)ccc2N2CCCC2)c1	13µM*	-20%	?	-21
